PubChem BioAssay (NCATS)
“And” between values parts separate entries of the source, which are not always exact repeats. Equal values may be shown once. Results filed as inconclusive are left out. The source made the active and inactive calls. Unless noted, calls follow the shape of the dose curve; as a rule, active = well fitted cell-killing curve with a large enough effect; inconclusive = small, poorly fitted or top-dose-only effect; inactive = flat fitted curve, though single readings scatter.

Tests used:
[1] = Cell Viability - LYMP2-006 (AID 978); also: series mostly up to about 92 µM; % is scaled to controls: 0 for no effect and ±100 for the full control effect; nearly all actives have a fitted effect of over 60% in size
Procedure, shortened: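 Potency values are Hill-fit AC50s for decreases in intracellular ATP (CellTiter-Glo luminescence). LYMP2-006 lymphoblastoid cells, 2500 per well, were exposed to compound in complete culture medium for 24 hr at 37 C.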

[2] = Cell Viability - LYMP2-007 (AID 979);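 also: cells exposed to compound for 24 h before reading; 0% = DMSO only and the negative end = 92 µM tetraoctylammonium bromide; nearly all actives have a fitted effect of over 60% in size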
Procedure, shortened: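 Measured via luciferase-based ATP quantitation: lymphoblastoid cells, 24 hr compound exposure at 37 C, AC50 from Hill fits.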

[3] = Cell Viability - LYMP2-008 (AID 980); also: % is scaled to controls: 0 for no effect and ±100 for the full control effect; nearly all actives have a fitted effect of over 60% in size
Procedure, shortened: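 Measured: ATP-dependent luminescence, proportional to viable cell number, in human lymphoblastoid cells treated 24 hr with compound in complete culture medium. Values are AC50s from Hill-equation modelling of qHTS titrations.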

[4] = Cell Viability - LYMP2-012 (AID 982);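 also: cellular ATP by luciferase luminescence where a drop means cytotoxicity; cells exposed to compound for one day before reading; 0% = DMSO only and full loss = 92 µM tetraoctylammonium bromide; nearly all actives have a fitted effect of over 55% in size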
[5] = Cell Viability - LYMP2-014 (AID 983);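 also: series mostly up to about 92 µM; plate controls were DMSO only for no effect and 92 µM tetraoctylammonium bromide for full effect; nearly all actives have a fitted effect of over 50% in size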
Procedure, shortened: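 Quantitative HTS in lymphoblastoid cells: 24 hr compound exposure, then CellTiter-Glo ATP luminescence. Positive control was tetraoctylammonium bromide, 6.4pM to 92 uM.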

[6] = Cell Viability - LYMP2-016 (AID 984); also: % is scaled to controls: 0 for no effect and ±100 for the full control effect; nearly all actives have a fitted effect of over 55% in size
Procedure, shortened: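 Cytotoxicity was scored by luminescent ATP content (CellTiter-Glo) after 24 h compound exposure at 37 C of a human lymphoblastoid line at 2500 cells/well. Concentration-response data were fitted to the Hill equation for AC50.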

[7] = Cell Viability - LYMP2-018 (AID 985);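 also: plate controls were DMSO only for no effect and tetraoctylammonium bromide at 92 µM for full effect; nearly all actives have a fitted effect of over 50% in size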
Procedure, shortened: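 In this qHTS viability assay, cells are treated for 24 hr and cellular ATP is quantified by luciferase-based luminescence, with tetraoctylammonium bromide as positive control.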

[8] = Cell Viability - LYMP2-020 (AID 986);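 also: series mostly up to about 92 µM; plate controls were DMSO only for no effect and tetraoctylammonium bromide at 92 µM for full effect; nearly all actives have a fitted effect of over 55% in size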
Procedure, shortened: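 Cells at 2500 per well receive a 24 hr compound exposure at 37 C. Viability is measured as ATP-dependent luciferase luminescence, with AC50 modeled from qHTS concentration-response curves.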

[9] = Cell Viability - LYMP2-022 (AID 987);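 also: 0% = DMSO alone and full effect = tetraoctylammonium bromide at 92 µM; nearly all actives have a fitted effect of over 55% in size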
Procedure, shortened: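 In this qHTS cytotoxicity screen, compound titrations were incubated 24 hr at 37 C with human lymphoblastoid cells in complete medium. Luciferase-based ATP luminescence provided the viability signal.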

[10] = Cell Viability - LYMP2-026 (AID 989); also: % is scaled to controls: 0 for no effect and ±100 for the full control effect; nearly all actives have a fitted effect of over 50% in size
Procedure, shortened: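 Acute toxicity screen in complete culture medium, with 24 hr compound exposure at 37 C. Viability read as cellular ATP via luciferase reaction, with tetraoctylammonium bromide (6.4pM to 92 uM) as positive control.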

[11] = Cell Viability - LYMP1-002 - Assay at 24 hr (AID 993); also: % is scaled to controls: 0 for no effect and ±100 for the full control effect
Procedure, shortened: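 Viability was judged from intracellular ATP using a luciferase read-out, following a 24-hour compound incubation at 37 C of lymphoblastoid cells seeded at 2500 per well. Concentration-response data were fitted to the Hill equation for AC50.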

[12] = Cell Viability - LYMP1-002 - Assay at 40 hr (AID 994);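 also: 0% = DMSO only and full inhibition = 92 µM tetraoctylammonium bromide; nearly all actives have a fitted effect of over 60% in size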
Procedure, shortened: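 Concentration-dependent ATP loss after 40 hr treatment at 37 C defined toxicity; AC50 values were obtained by fitting the standard Hill equation.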

[13] = qHTS Assay for Identification of Small Molecule Inducers of Hypoxia Response (AID 2120; active = well fitted curve in the direction sought with a large enough effect in the signal ratio, with a control signal flat, not every such curve was filed as active; the % refers to the signal ratio; also: 0% is about no effect)
Procedure, shortened: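 HRE-bla ME-180, 2500 cells/well, 0.5% dialyzed FBS medium; cpd titration, 17 h 37 degrees C; CCF4 2.5 h RT; Ex 405, Em 460/530 ratio -> %Activity, AC50.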

[14] = target: Estrogen receptor (Homo sapiens) (UniProt P03372); test: qHTS assay for small molecule antagonists of estrogen receptor alpha signaling (AID 588513; active = well fitted curve in the direction sought with a large enough effect in the signal ratio, with a control signal flat, not every such curve was filed as active; the % refers to the signal ratio; also: % is scaled to controls: 0 for no effect and ±100 for the full control effect)
Chain of Estrogen receptor (Homo sapiens) (P03372 whole entry, looked up): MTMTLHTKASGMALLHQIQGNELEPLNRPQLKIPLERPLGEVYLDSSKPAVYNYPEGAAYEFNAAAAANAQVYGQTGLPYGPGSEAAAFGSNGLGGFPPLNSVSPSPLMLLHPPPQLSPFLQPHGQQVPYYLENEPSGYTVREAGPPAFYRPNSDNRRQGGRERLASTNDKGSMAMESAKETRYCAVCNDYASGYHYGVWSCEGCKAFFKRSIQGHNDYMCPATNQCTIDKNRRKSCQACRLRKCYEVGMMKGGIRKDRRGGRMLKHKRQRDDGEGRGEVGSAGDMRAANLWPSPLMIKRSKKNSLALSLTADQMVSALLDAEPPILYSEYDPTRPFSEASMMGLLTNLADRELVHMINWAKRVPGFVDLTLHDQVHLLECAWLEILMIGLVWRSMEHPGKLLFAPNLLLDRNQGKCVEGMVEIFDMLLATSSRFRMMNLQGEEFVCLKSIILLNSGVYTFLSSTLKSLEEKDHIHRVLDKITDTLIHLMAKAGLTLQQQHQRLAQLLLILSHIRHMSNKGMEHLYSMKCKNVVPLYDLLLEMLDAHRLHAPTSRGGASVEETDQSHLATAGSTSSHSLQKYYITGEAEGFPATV
Procedure, shortened: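 Antagonist mode: inhibition of 0.5 nM 17-beta-estradiol-driven beta-lactamase reporter in HEK 293 ER-alpha-UAS-bla cells, 18 h at 37C, CCF4 readout after 2 h at RT. Normalised to estradiol and DMSO; titration fitted to Hill.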

[15] = target: Bile acid receptor (Homo sapiens) (UniProt Q96RI1); test: qHTS assay for small molecule antagonists of farnesoid X receptor signaling (AID 588526; calls by dose curve; also: % is scaled to controls: 0 for no effect and ±100 for the full control effect)
Chain of Bile acid receptor (Homo sapiens) (Q96RI1 whole entry, looked up): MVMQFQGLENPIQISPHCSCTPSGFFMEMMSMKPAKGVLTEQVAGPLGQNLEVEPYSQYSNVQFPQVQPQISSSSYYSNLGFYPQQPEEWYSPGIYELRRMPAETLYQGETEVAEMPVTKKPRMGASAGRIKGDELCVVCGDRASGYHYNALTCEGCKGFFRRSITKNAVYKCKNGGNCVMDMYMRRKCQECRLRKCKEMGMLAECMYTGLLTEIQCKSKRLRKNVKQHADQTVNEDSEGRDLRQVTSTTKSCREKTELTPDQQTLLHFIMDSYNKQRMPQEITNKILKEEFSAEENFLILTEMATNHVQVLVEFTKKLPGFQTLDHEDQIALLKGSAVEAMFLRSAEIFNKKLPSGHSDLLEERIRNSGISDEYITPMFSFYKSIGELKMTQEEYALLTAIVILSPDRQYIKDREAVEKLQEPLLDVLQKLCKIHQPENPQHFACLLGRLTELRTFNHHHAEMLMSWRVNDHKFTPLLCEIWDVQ
Procedure, shortened: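 Beta-lactamase reporter antagonist mode: HEK293T FXR-UAS-bla cells, titrated compound, CDCA stimulation, 16 h 37 C, CCF4 dye 2 h RT. Data normalized to CDCA 50 uM and DMSO; Hill-fit IC50.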

[16] = target: Bile acid receptor (Homo sapiens) (UniProt Q96RI1); test: qHTS assay for small molecule agonists of farnesoid X receptor signaling (AID 588527; calls by dose curve;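 also: series mostly up to about 77 µM; 0% = vehicle basal and 100% = reference agonist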); settings: HEK293T FXR-UAS-bla, beta-lactamase ratio, 16 h; activation: stronger effect = higher value
Procedure, shortened: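 Agonist-mode beta-lactamase reporter in GeneBLAzer FXR-UAS-bla HEK293T cells, titration up to 92 uM, 16 h exposure at 37 C, CCF4 fluorescence. Response scaled to DMSO (0%) and 100 uM chenodeoxycholic acid (100%), then Hill-fitted for EC50 and efficacy.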

[17] = target: Glucocorticoid receptor (Homo sapiens) (UniProt P04150); test: qHTS assay for small molecule antagonists of glucocorticoid receptor signaling (AID 588533; active = well fitted inhibition curve with a large enough effect in the signal ratio, with a control signal flat, not every such curve was filed as active; the % refers to the signal ratio;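 also: cells stimulated with 2 nM dexamethasone as agonist; % is scaled to controls: 0 for no effect and ±100 for the full control effect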)
Chain of Glucocorticoid receptor (Homo sapiens) (P04150 whole entry, looked up): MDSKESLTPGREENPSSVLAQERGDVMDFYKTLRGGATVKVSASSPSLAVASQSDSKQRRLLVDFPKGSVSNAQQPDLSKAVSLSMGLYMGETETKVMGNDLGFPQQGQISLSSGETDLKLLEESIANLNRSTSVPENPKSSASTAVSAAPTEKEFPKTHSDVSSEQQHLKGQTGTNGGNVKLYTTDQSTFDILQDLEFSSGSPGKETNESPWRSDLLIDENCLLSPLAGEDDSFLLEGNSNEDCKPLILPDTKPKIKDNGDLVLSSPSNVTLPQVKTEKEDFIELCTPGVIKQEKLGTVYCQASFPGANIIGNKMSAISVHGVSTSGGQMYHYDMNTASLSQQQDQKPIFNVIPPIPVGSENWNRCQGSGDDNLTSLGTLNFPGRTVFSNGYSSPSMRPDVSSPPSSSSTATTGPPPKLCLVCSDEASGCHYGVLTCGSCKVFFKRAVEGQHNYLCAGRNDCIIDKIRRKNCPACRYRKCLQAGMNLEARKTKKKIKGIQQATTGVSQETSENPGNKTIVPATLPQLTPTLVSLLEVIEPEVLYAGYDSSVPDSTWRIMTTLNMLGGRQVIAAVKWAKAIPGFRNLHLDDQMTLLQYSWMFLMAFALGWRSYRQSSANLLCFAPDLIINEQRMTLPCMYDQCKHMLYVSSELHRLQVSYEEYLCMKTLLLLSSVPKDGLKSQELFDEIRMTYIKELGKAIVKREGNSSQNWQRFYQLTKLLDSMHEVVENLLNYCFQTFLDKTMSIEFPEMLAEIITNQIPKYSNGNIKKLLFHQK
Procedure, shortened: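 Antagonist-mode qHTS: compound titrations added to GRE-bla HeLa cells, then dexamethasone 2 nM final; 18 h, 37 C. CCF4 FRET fluorescence normalized to dexamethasone and DMSO; IC50 from Hill fit.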

[18] = target: Peroxisome proliferator-activated receptor gamma (Homo sapiens) (UniProt P37231); test: qHTS assay for small molecule agonists of peroxisome proliferator-activated receptor gamma signaling (AID 588536; active = well fitted curve in the direction sought with a large enough effect in the signal ratio, with a control signal flat, not every such curve was filed as active; the % refers to the signal ratio;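 also: 0% = DMSO basal wells and 100% = rosiglitazone at 2 µM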)
Chain of Peroxisome proliferator-activated receptor gamma (Homo sapiens) (P37231 whole entry, looked up): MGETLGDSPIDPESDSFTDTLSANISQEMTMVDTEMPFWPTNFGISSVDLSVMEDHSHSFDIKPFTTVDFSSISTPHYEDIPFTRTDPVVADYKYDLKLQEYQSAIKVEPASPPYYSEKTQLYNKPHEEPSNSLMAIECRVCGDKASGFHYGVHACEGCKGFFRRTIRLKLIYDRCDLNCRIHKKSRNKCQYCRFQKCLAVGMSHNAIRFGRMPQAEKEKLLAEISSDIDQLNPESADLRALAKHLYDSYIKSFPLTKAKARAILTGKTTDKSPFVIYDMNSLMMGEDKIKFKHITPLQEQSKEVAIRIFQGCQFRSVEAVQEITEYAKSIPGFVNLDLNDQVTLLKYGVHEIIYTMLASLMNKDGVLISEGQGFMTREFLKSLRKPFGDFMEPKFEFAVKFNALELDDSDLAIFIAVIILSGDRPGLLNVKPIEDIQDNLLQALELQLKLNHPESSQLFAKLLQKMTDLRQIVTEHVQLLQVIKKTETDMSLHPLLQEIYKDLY
Procedure, shortened: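 This is an agonist-mode beta-lactamase reporter assay in HEK293 PPAR-gamma-UAS-bla cells with 1% charcoal/dextran FBS. Compound titrations ran 16 h at 37 C before CCF4 detection. EC50 and efficacy are Hill fits scaled to 2 uM rosiglitazone (100%) and DMSO basal.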

[19] = target: Peroxisome proliferator-activated receptor gamma (Homo sapiens) (UniProt P37231); test: qHTS assay for small molecule antagonists of peroxisome proliferator-activated receptor gamma signaling (AID 588537; active = well fitted inhibition curve with a large enough effect in the signal ratio, with a control signal flat, not every such curve was filed as active; the % refers to the signal ratio;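 also: reporter cells co-stimulated with 50 nM rosiglitazone agonist during compound treatment; % of control where 0% means no effect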)
Procedure, shortened: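 Cell-based beta-lactamase assay; GW9662 served as the antagonist control. Stimulation used rosiglitazone, final 50 nM, 16 h, 37 C.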

[20] = target: Vitamin D3 receptor (Homo sapiens) (UniProt P11473); test: qHTS assay for small molecule antagonists of vitamin D receptor signaling (AID 588541; calls by dose curve)
Chain of Vitamin D3 receptor (Homo sapiens) (P11473 whole entry, looked up): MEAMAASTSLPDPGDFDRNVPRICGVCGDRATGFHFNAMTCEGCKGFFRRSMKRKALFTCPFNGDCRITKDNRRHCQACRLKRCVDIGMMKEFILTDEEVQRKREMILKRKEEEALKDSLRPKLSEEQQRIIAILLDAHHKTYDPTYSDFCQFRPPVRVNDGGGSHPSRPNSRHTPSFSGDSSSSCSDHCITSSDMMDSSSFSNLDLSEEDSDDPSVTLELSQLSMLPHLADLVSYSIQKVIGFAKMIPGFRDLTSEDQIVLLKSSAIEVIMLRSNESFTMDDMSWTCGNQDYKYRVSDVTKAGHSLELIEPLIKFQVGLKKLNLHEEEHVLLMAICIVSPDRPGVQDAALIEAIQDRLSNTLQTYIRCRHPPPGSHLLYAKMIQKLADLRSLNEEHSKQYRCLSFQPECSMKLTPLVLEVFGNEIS
Procedure, shortened: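 Antagonist-mode beta-lactamase reporter assay: HEK293T VDR-UAS-bla cells were exposed to titrated compound alongside 1-alpha,25-dihydroxyvitamin D3 at 3 nM final for 16 h. Values were normalized to the 50 nM agonist control and DMSO basal, with IC50 and efficacy from Hill equation fits.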

[21] = qHTS assay for small molecule agonists of retinoid X receptor alpha signaling (AID 588544; calls by dose curve;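 as to activation: 0% = DMSO basal wells and 100% = reference agonist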); settings: HEK293T RXRa-UAS-bla, beta-lactamase reporter, 18 h; 530 nm emission
[22] = target: Retinoic acid receptor RXR-alpha (Homo sapiens) (UniProt P19793); test: as above
Chain of Retinoic acid receptor RXR-alpha (Homo sapiens) (P19793 whole entry, looked up): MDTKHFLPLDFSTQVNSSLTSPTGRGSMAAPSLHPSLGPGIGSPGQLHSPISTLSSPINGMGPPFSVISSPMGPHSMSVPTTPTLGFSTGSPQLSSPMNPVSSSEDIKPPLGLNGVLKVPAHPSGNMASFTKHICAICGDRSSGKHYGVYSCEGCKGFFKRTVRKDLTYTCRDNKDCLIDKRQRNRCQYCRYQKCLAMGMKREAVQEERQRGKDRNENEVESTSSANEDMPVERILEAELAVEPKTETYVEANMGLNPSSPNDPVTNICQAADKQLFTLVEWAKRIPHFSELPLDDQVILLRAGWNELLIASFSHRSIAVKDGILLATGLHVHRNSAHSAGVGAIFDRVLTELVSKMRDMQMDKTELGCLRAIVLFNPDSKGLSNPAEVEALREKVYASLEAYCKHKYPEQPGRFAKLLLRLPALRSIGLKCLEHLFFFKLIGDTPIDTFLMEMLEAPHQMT

[23] = target: Thyroid hormone receptor beta (Homo sapiens) (UniProt P10828); test: qHTS assay for small molecule agonists of thyroid hormone receptor beta signaling (AID 588545; calls by dose curve)
Chain of Thyroid hormone receptor beta (Homo sapiens) (P10828 whole entry, looked up): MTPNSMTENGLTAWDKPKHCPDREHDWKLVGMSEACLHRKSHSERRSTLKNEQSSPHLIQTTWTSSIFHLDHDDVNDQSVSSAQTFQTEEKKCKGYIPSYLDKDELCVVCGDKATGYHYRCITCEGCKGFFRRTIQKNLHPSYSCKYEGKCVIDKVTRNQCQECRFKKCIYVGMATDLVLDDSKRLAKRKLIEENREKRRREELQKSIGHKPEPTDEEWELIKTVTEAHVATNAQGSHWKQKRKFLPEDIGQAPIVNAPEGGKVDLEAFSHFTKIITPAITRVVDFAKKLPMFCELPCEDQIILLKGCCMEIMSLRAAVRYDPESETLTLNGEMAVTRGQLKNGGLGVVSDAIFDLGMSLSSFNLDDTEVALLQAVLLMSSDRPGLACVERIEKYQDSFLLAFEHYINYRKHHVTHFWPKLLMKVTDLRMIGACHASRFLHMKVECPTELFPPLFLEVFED
Procedure, shortened: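 Cells (2500/well) were seeded, incubated 4 hrs at 37 C, dosed with a compound series, incubated 18 hrs, loaded with CCF4 dye for 2 hrs at RT, then read for fluorescence. Data were scaled between DMSO (0%) and 10 nM T3 (100%).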

COC(=O)c1ccccc1C(=O)OC
inactive: outcome [1] | outcome [2] | outcome [3] | outcome [4] | outcome [5] | outcome [6] | outcome [7] | outcome [8] | outcome [9] | outcome [10] | outcome [11] | Potency [12] | outcome [13] | Potency [14] | Potency [15] | activation [16] -0.299% and -2.92% | Potency [17] | outcome [18] | Potency [19] | outcome [20] | outcome [22] | Potency [23]
-8.66%: max response [21]
